This is a sample that favours compounds with a hit; in the whole collection about 10% have one here.
HEK cytotox = Cytotoxic Profiling in HEK 293 Cell Line of Diverse Libraries Using Quantitative High-Throughput Screening; AID 1345083, 2018; HEK 293 viability, ATP luminescence (CellTiter-Glo), 48-72 h; 94,000 compounds, 6.6% hits; Potency, µM (top dose mostly 115 µM), actives largely listed as inhibitors; further: nearly all actives have a fitted effect of over 60% in size
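ATP-coupled CellTiter-Glo luminescence served as viability read-out, recorded 10 min after reagent addition at room temperature. HEK 293 cells, 250 cells/well, had been incubated with pintool-transferred compound for 48 or 72 hr at 37 degree Celsius.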
NIH3T3 tox = Cytotoxic Profiling in NIH 3T3 Cell Line of Diverse Libraries Using Quantitative High-Throughput Screening | NIH 3T3 viability, CellTiter-Glo ATP luminescence, 48-72 h | Potency, µM (highest dose often 96.7 µM), actives largely listed as inhibitors | 94,000 compounds, 4.3% hits | AID 1345082, 2018; further: nearly all actives have a fitted effect of over 55% in size
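Cytotoxicity was measured by CellTiter-Glo ATP luminescence after 48 or 72 h compound exposure at 37 °C. Mouse NIH 3T3 fibroblasts were seeded at 400 cells/well and dosed by 23 nL pin transfer.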
Luciferase inh = Firefly luciferase inhibition profiling of diverse chemical library using quantitative high-throughput screening; Luciferin 4-monooxygenase (Photinus pyralis), P08659; 76,000 compounds, 2.5% hits; Potency, µM (highest dose often 115 µM), hits mostly inhibitors; purified P. pyralis luciferase, luminescence, biochemical; AID 1347043, 2019; further: nearly all actives have a fitted effect of over 65% in size
Target sequence (P08659 whole entry, looked up): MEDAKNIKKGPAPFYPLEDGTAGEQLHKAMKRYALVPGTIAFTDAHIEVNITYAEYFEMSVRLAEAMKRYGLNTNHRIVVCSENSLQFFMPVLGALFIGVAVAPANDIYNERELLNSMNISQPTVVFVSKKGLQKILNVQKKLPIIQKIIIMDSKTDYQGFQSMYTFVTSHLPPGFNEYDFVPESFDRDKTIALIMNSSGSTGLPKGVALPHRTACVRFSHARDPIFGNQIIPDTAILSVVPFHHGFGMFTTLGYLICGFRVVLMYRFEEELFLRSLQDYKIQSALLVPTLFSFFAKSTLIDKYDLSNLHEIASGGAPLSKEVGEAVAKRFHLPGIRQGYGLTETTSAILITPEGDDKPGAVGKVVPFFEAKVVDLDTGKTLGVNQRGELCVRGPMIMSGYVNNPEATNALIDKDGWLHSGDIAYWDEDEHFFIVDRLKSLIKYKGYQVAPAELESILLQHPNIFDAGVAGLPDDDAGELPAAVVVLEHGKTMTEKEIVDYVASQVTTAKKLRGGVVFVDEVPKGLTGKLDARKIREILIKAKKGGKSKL
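Cell-free enzyme assay, 10nM P. pyralis luciferase, luciferin and ATP each at 10uM. Inhibition profiled over a 6-point titration, read as luminescence.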
hNpr1 antagonist = Natriuretic polypeptide receptor (hNpr1) antagonism - Primary qHTS. Potency, µM (top dose mostly 46.3 µM), usual class: inhibitors. 76,000 compounds, 1.6% hits. HEK293 hNpr1 GloSensor cGMP, ANP-stimulated luminescence. Atrial natriuretic peptide receptor 1 (Homo sapiens), P16066; calls by dose curve; further: nearly all actives have a fitted effect of over 60% in size
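HEK293 cells stably expressing human Npr1 and cGMP GloSensor pGS-40F, loaded 2 h with 2% GloSensor reagent, given compound 30 min at room temperature. Luminescence read before and 20 min after 0.1 nM hNppA.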
GPT2 inh = Primary qHTS assay for inhibitors of Glutamate pyruvate transaminase 2 (GPT2). Potency, µM (highest dose often 57.7 µM), actives largely listed as inhibitors. 100,000 compounds, 0.25% hits. Recombinant GPT2, coupled pyruvate oxidase/HRP Amplex Red fluorescence. Alanine aminotransferase 2 (Homo sapiens), Q8TD30; further: nearly all actives have a fitted effect of over 60% in size
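GPT2 10ng/uL, a-KG 250uM, L-Ala 2mM, HEPES pH7.5 + 0.0001% Tween; 30 min RT. Then Amplex mix (PO/HRP/ThPP), 30 min RT dark, fluorescence. AOA 50uM used as positive control.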
Large screens that a line does not name were inactive; ! = not active in a repeat. Unless noted, the call rests on the fitted dose curve; in most records, active means well fitted curve in the direction sought with a large enough effect; inconclusive means small, poorly fitted or top-dose-only effect, or another doubt; inactive means no such curve, though single readings can be large; an effect the other way counts as inactive or inconclusive.

Cc1nn(-c2ccccc2)c2c1C(C(C)C)N(C1CN(C(=O)Cc3ccccc3)C1)C2=O (centres undefined)	HEK cytotox 50.1µM, NIH3T3 tox inconclusive (no result: Luciferase inh, hNpr1 antagonist, GPT2 inh)
CNC(=O)NCCc1ncc(C)n1C1CCCCCC1	none
COc1ccc2nc(C[C@@H]3C[C@@H](C(C)C)[C@H](CNC(=O)COCC(=O)O)C=C3C)[nH]c2c1	none
COc1ccc(NC(=O)N[C@@H]2C=C[C@@H](c3c(C)nn(-c4ccccn4)c3C)C2)cc1	HEK cytotox 71µM, NIH3T3 tox 112µM, Luciferase inh inconclusive
CC(C)C(=O)NC1CCN(C(=O)c2ccc(-c3cccs3)cc2)CC1	HEK cytotox 71µM, NIH3T3 tox inconclusive (no result: Luciferase inh, hNpr1 antagonist)
O=C(NC1CCN(c2nccc(Nc3ccccc3Cl)n2)CC1)c1ccccc1F	HEK cytotox inconclusive, NIH3T3 tox inconclusive (no result: Luciferase inh, hNpr1 antagonist)
O=C(Cc1ccsc1)N1CCOc2ccc(CN3CCCCCC3)cc2C1	HEK cytotox inconclusive, NIH3T3 tox inconclusive (no result: Luciferase inh, hNpr1 antagonist)
Clc1ccc(-c2cnc3n[nH]c(-c4ccccc4)c3n2)cc1	HEK cytotox 79µM, NIH3T3 tox 28µM
O=C(NCc1ccccc1F)c1ccc2oc(-c3cccnc3Cl)nc2c1	HEK cytotox inconclusive, NIH3T3 tox inconclusive (no result: Luciferase inh, hNpr1 antagonist)
COc1cccc(C(=O)NC2CCN(Cc3cccc(-c4cccs4)c3)CC2)c1	HEK cytotox inconclusive, NIH3T3 tox inconclusive (no result: Luciferase inh, hNpr1 antagonist)
CC(C)CNC(=O)c1ccc2c(c1)NC(C)(COCC1CC1)CO2 (centres undefined)	HEK cytotox inconclusive, NIH3T3 tox inconclusive
CNC(=O)c1cc(C)nc2onc(C3CCCN3C(=O)c3ccccc3C)c12 (centres undefined)	none (no result: Luciferase inh, hNpr1 antagonist, GPT2 inh)
O=C1N(CC2CC2)CCOC12CCN([S+](=O)([O-])c1ccccc1)CC2	NIH3T3 tox inconclusive
CN1CC(=O)N(C2CCNC2)Cc2c1ncnc2N1CCC(c2ccccc2)CC1 (centres undefined)	none (no result: Luciferase inh, hNpr1 antagonist)
O=c1n(-c2ccc(C(F)(F)F)cc2)nc2n1CCN(Cc1ccccc1)C2	HEK cytotox 7.9µM!, NIH3T3 tox inconclusive
CCc1nc2c(c(-c3ccc(O)cc3)n1)CCN(C(=O)c1cccc(Cl)c1)CC2	HEK cytotox inconclusive, NIH3T3 tox inconclusive (no result: Luciferase inh, hNpr1 antagonist)
Fc1ccc(-c2cnc3n2C[C@H](CNC2CCCC2)OC3)cc1	none
O=C(Cc1cccc(Cl)c1)N1CCCC(c2nn(-c3ccccc3)c(=O)[nH]2)C1 (centres undefined)	HEK cytotox 44.7µM, NIH3T3 tox inconclusive
N#Cc1cccc(OCc2nc3c(n2Cc2ccccc2)C(=O)N(Cc2ccccc2F)CCN3)c1	HEK cytotox inconclusive, NIH3T3 tox 28µM
CCC(C)NC(=O)C1CCCN1Cc1cccc(-c2ccc(C)c(Cl)c2)c1 (centres undefined)	HEK cytotox 22.4µM, NIH3T3 tox 35.5µM (no result: Luciferase inh, hNpr1 antagonist, GPT2 inh)
CN(C(=O)c1ccc(C(F)(F)F)cc1)C1CCCc2ccccc21 (centres undefined)	HEK cytotox inconclusive, NIH3T3 tox 50µM, Luciferase inh inconclusive
COc1cccc(-c2ccc(C(=O)N3CCC(N[S+](=O)([O-])c4cccc(C(F)(F)F)c4)CC3)cc2)c1	HEK cytotox 11.2µM, NIH3T3 tox inconclusive (no result: Luciferase inh, hNpr1 antagonist)
O=C(NCc1ccc(F)cc1)c1csc(N2CCN(c3ccccc3F)CC2)n1	none
COc1ccc(-c2nc(-c3c(C)noc3C)cc3c2cc(C)n3CCN(C)C)cc1OC	HEK cytotox 89.1µM, NIH3T3 tox inconclusive
O=c1ncn(Cc2ccccc2)c2ccc(-c3ccc(F)cc3F)nc12	NIH3T3 tox 89.1µM
FC(F)(F)c1ccc(CN2CCNc3cc(Nc4cccnc4)ncc3C2)cc1	HEK cytotox 32µM, NIH3T3 tox inconclusive, hNpr1 antagonist inconclusive, GPT2 inh inconclusive
COc1ccc(CN2Cc3[nH]cnc3C[C@H]2c2nc(-c3ccc(C(F)(F)F)cc3)no2)cc1	HEK cytotox inconclusive, NIH3T3 tox inconclusive, Luciferase inh 40µM
O=C(NCc1ccccc1Cl)C1CCCN(Cc2cccc(-c3ccc(F)cc3F)c2)C1 (centres undefined)	HEK cytotox 45µM, NIH3T3 tox inconclusive (no result: Luciferase inh, hNpr1 antagonist)
Cc1ccc(C2NC(=O)N(CC(=O)Nc3c(C)cccc3Cl)C3=C2C(=O)OC3)cc1 (centres undefined)	none
COc1ccccc1-c1cnc2n[nH]c(-c3sccc3C)c2n1	HEK cytotox 89µM, NIH3T3 tox inconclusive

Screening results deposited in PubChem BioAssay by National Center for Advancing Translational Sciences (NCATS).
